Bioassay records as filed in PubChem BioAssay.
JMJD2A Tudor inh: JMJD2A Tudor domain (human) inhibition; 390,000 tested, 4.4% active; Potency, µM (titrated, usually from 114 µM), for inactives: at the highest dose activity change, negative = inhibition, usual class: inhibitors; AID 504339; O75164; AlphaScreen JMJD2A-Tudor / H3K4me3 peptide binding; also: % is scaled to controls: 0 for no effect and ±100 for the full control effect; nearly all actives have a fitted effect of over 50% in size
HP1b chromo inh: blocks HP1-beta chromodomain binding to methylated histone tails. AID 540317. AlphaScreen HP1-beta / biotin-H3K9me3 peptide binding. P83916. Potency, µM (titrated, usually from 114 µM), inactives show top-dose activity change, negative = inhibition, hits mostly inhibitors. 390,000 tested, 0.56% active; also: nearly all actives have a fitted effect of over 70% in size
Target sequence (P83916 whole entry, looked up): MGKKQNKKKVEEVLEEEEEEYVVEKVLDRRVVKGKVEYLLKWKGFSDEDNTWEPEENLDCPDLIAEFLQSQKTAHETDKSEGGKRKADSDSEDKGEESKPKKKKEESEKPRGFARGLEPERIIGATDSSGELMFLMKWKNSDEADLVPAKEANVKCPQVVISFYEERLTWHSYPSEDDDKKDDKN
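AlphaScreen: HP1-beta (50 nM) preformed 30 min with biotin-H3(1-18)K9me3 peptide (50 nM) in PBS pH 7.4, 0.01% Tween-20. Compound added for 30 min at RT, then streptavidin donor/nickel chelate acceptor beads (10 ug/mL) for 30 min.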
BAZ2B block: inhibitors of human BAZ2B bromodomain; AlphaScreen BAZ2B-H3K14Ac peptide displacement; Q9UIF8; Potency, µM (series often up to 114 µM), for the others: at the highest dose activity change, negative = inhibition, most hits filed as inhibitors; 360,000 tested, 4.4% active; also: % is scaled to controls: 0 for no effect and ±100 for the full control effect; nearly all actives have a fitted effect of over 60% in size
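Complex of BAZ2B and biotin-H3K14Ac (50 nM apiece) forms over 30 min at RT, then faces library compounds up to 110 uM for another 30 min; AlphaScreen beads added, 20 min dark incubation, luminescence read.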
G9a inh: G9a (human) methyltransferase inhibition | Q96KQ7 | G9a H3K9 monomethylation, AlphaScreen, 2 h | Potency, µM (doses to about 102 µM), inactives show top-dose activity, negative = inhibition, usual class: inhibitors | 350,000 tested, 8.8% active | AID 504332; also: % is scaled to controls: 0 for no effect and ±100 for the full control effect; nearly all actives have a fitted effect of over 75% in size
Target sequence (Q96KQ7 913-1193 limits assumed): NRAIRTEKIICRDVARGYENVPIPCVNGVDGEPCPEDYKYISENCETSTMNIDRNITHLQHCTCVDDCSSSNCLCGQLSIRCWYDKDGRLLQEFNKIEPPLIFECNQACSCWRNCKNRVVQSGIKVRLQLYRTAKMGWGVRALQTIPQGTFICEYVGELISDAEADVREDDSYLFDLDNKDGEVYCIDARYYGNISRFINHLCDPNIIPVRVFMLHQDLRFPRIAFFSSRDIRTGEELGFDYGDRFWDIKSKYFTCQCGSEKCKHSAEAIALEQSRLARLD
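Chemiluminescent proximity detection of H3K9 monomethylation, read after 10 min bead incubation in the dark. Reaction: 20 nM G9a, 500 nM biotin-H3K9 peptide, 20 uM SAM cofactor, 2 h, room temperature, following 15 min enzyme-compound preincubation.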
L3MBTL1 inh: blocks human L3MBTL1; 230,000 tested, 0.66% active; AlphaScreen L3MBTL1–H3K9me1 peptide binding; Potency, µM (top dose mostly 57.1 µM), inactives show at the top dose activity, negative = inhibition, hits mostly inhibitors; also: % is scaled to controls: 0 for no effect and ±100 for the full control effect; nearly all actives have a fitted effect of over 60% in size
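First, the protein-peptide complex forms for 30 min at room temperature (L3MBTL1 50 nM, biotinylated H3K9me1 peptide 75 nM). Next, compounds are pin-transferred and incubated 30 min. Finally, AlphaScreen beads are added and read after 30 min.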
The depositor's hits bear a star; u = inconclusive; x = no result shown; ! = a repeat was not active; [ ] = another dose, or the depositor's remark. Only some compounds are listed: those with a hit (about 11% of all), similar ones and a draw of the others. Calls follow the shape of the dose curve; as a rule, active = well fitted inhibition curve with a large enough effect; inconclusive = small, poorly fitted or top-dose-only effect; inactive = no such curve, though single readings can be large or run the other way. Potency is read from the fitted curve at half-maximal effect.

SMILES	JMJD2A Tudor inh	HP1b chromo inh	BAZ2B block	G9a inh	L3MBTL1 inh
CCOC(=O)[C@]12Cc3cc(N(C)C)ccc3[C@H]1N(Cc1ccccc1)C(=O)c1ccccc12	16µM*	-16%	x	x	x
CCN(C[C@H]1N[C@@](CC)(C(=O)OC)[C@H]2C(=O)N(Cc3ccccc3)C(=O)[C@@H]12)S(=O)(=O)c1ccc(C)cc1	-16%	49%	x	x	3%
O=[N+]([O-])c1ccc(-c2ccccc2)c([As](=O)(O)O)c1	-19%	51%	u	13µM*	4%
O=C(O)Cc1ccccc1	x	x	x	19%[59 µM]	x
COc1ccc2c(c1)CC1(CN2C)C(=O)NC(=O)N(c2ccc(C)cc2)C1=O (stereo not given)	-8%	49%	u	u	x
COc1ccc(C(=O)CN2CCCCC2)cc1	-3%	38%	-13%	u	-13%
COc1ccc(CCNc2nccn(-c3ccc(C)c(C)c3)c2=O)cc1OC	-25%	u	45µM*	u	x
CC(C)C[C@H]1C(=O)N2CCC[C@H]2[C@]2(O)O[C@](NC(=O)[C@@H]3C=C4c5cccc6[nH]cc(c56)C[C@H]4N(C)C3)(C(C)C)C(=O)N12	50µM*	-14%	-34%	6.3µM*	-23%
C=C(C)C(=O)Nc1cccc(C2=NOC3(C2)C[C@H](C(N)=O)N(C(=O)/C=C/C)C3)c1 (stereo not given in full)	8.9µM*	8.9µM*	7.1µM*	u	x
Cc1c(C(c2ccc(F)cc2)c2c(O)c3ccccc3oc2=O)c(=O)n(-c2ccccc2)n1C (stereo not given)	-13%	21%	-21%	-22%[59 µM]	13%
CCCCCCCCCC(=O)O[C@H]1CC[C@H]2[C@@H]3CCC4=CC(=O)CC[C@@H]4[C@H]3CC[C@]12C	x	x	x	40%[59 µM]	x
CC1OC(=O)C(C(C)C)NC(=O)C(C(C)C)OC(=O)C(C(C)C)NC(=O)C(C)OC(=O)C(C(C)C)NC(=O)C(C(C)C)OC(=O)C(C(C)C)NC(=O)C(C)OC(=O)C(C(C)C)NC(=O)C(C(C)C)OC(=O)C(C(C)C)NC1=O (stereo not given)	x	x	x	17%[59 µM]	x
CCCN1C[C@H](C)N([C@H](c2ccc(C(=O)N(CC)CC)cc2)c2cccc(OC)c2)C[C@H]1C	x	x	x	7%[59 µM]	x
CN(C)C(=O)Oc1ccc[n+](C)c1	-5%	32%	5%	4%[59 µM]	-2%
COc1ccc(-n2c(/C=C/c3ccc(O)c(O)c3)nc3ccccc3c2=O)cc1	u	4%	u	32µM*	x
O=c1[nH]c(O)c(N=Nc2cc([N+](=O)[O-])ccc2O)c(=O)[nH]1	89µM*	u	50µM*	45µM*	-19%
COc1ccccc1CC(=O)Nc1ccc2c(c1)OC1(CCCC1)O2	u	u	x	x	-9%
Nc1c(C(=O)Nc2ccc(OC(F)(F)F)cc2)sc2nc3c(cc12)N1CCC3CC1	-21%	69%	3%	0%[59 µM]	x
CCCC12CN3CC(CCC)(CN(C1)C3c1ccccn1)C2=O (stereo not given)	25µM*	33%	20µM*	-1%[12.7 µM]	x
COc1ccc2c(c1O)-c1cccc3c1C(C2)N(C)CC3 (stereo not given)	x	x	x	12%[12.7 µM]	x
O=C1NC(=O)C(=Cc2cc(Cl)ccc2OCc2ccc(C(=O)O)cc2)C(=O)N1	-12%	11%	3%	32µM*	x
CCOc1ccc(CCNC(=O)c2cc3c(-c4cccc(OC)c4)nn(C)c3s2)cc1OCC	-24%	13%	x	u	x
O=C(N/N=C/c1c(O)n(Cc2ccc(F)cc2)c(=O)[nH]c1=O)c1ccccc1	u	41%	79µM*	1%	-29%
Cc1ccc(NC(=O)N(Cc2ccc3c(c2)OCO3)C2CCN(Cc3ccccc3)CC2)cc1Cl	u	-1%	-39%	u	x
CC(=O)c1ccc2c(c1)C1C(Cl)C(Sc3ccccc3[N+](=O)[O-])CC1C(c1ccccc1)N2 (stereo not given)	45µM*	-23%	45µM*	10µM*	-13%
SMILES	JMJD2A Tudor inh	HP1b chromo inh	BAZ2B block	G9a inh	L3MBTL1 inh
CC(C)c1cccc(C(C)C)c1OC(=O)NC(=O)c1c(F)cccc1F	-20%	45%	2%	15%[12.7 µM]	x
Cc1cccc(N2C(=O)NC(=O)/C(=C\c3cccn3-c3ccc(Cl)cc3)C2=O)c1	-10%	28%	4%	24%[0.501 µM]	-6%
CC(OC(=O)COc1ccc(Nc2ccccc2)cc1)C(=O)N(C)c1ccccc1 (stereo not given)	35µM*	u	22µM*	40µM*	u
CN1C(=O)C(c2ccc([N+](=O)[O-])cc2[N+](=O)[O-])C(=O)N(C)C1=O	u	18%	50µM*	8%[2.33 µM]	x
CCOC(C(=O)OCCC[N+](C)(CC)CC)(c1ccccc1)c1ccccc1	-4%	15%	-20%	-4%[59 µM]	x
CN1C(=O)C(Cc2ccsc2)C(=O)N(C)C1=O	-10%	64%	-31%	11µM*	u
Cc1ccc2c(c1)=NC(=O)/C(=C/c1c(O)[nH]c(=O)[nH]c1=O)C=2	-16%	31%	-12%	u	x
CC[N+](C)(CC)CCCOC(=O)C(O)(c1ccccc1)C1CCCCC1 (stereo not given)	40µM*	u	-28%	u	10%
C[N+]1([O-])CCC[C@@H]1c1cccnc1 (stereo not given in full)	x	x	x	32%[59 µM]	x
O=C(N/N=C/c1c(O)n(C2CC2)c(=S)[nH]c1=O)c1ccccc1O	40µM*	17%	45µM*	25%[59 µM]	-16%
COc1ccc2nc(NC(=O)c3nc(S(=O)(=O)Cc4cccc(C)c4)ncc3Cl)sc2c1	-17%	41%	-16%	-5%[59 µM]	x
O=C1C2CCCN2C(c2cccnc2)N1c1ccc(Cl)cc1 (stereo not given)	-14%	41%	8%	-25%	8%
CC(=O)Nc1ccc(C=C2C(=O)NC(=O)NC2=O)cc1	-9%	40%	x	x	x
CCCc1nc(SC)ncc1C(=O)Nc1ccc(Cl)cc1C(=O)c1ccccc1	-26%	-17%	-13%	1%[59 µM]	x
[O-]C1=N/[N+](=C/c2ccc(Cl)cc2)CC1	-10%	26%	11%	8.9µM*	x
Nc1nonc1-n1nnc(C(=O)N/N=C/c2ccc3c(c2)OCO3)c1CSc1ccccc1	1%	52%	-6%[57.1 µM]	41%	x
O=C(Nc1ccc(Cl)cc1)O/N=C(\c1ccccc1)c1ccccn1	10µM*	23%	14µM*	u	-6%
CNc1ccc2oc(C[C@@H]3OC4(CC[C@@H]3C)O[C@H]([C@@H](C)C(=O)c3ccc[nH]3)[C@H](C)C[C@H]4C)nc2c1C(=O)O (stereo not given in full)	x	x	x	16µM*	x
CCn1ccnc1CN1CCCC(C(=O)c2cc(F)ccc2OC)C1 (stereo not given)	-21%	-11%	-39%	7.1µM*	-2%
C=CCN1C(=O)NC(=O)/C(=C/C=C/c2ccccc2)C1=O	-21%	u	u	8.9µM*	x
